# From PubChem BioAssay
# Activity calls are given as the source filed them. Unless noted, no rule for the calls is given here.
# Experiments:
# [1] = anti-His antibody binders, primary screen, artefact control for SMM control protein annotation, biochemical, small-molecule microarray, 635 nm fluorescence (AID 1128); details: anti-His Alexa647 antibody binding, higher = more signal;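 also: score merges feature fluorescence with signal-to-noise for each printed compound spot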
# [2] = system: Human papillomavirus type 1a E7 protein (residues 1-88); test: HPV1a E7 small-molecule binders, primary screen, biochemical, small-molecule microarray, residues 1-88, 635 nm (AID 1129); details: small-molecule microarray binding, fluorescence 635 nm; higher = more signal
# [3] = target: Focal adhesion kinase 1 (Homo sapiens) (UniProt Q05397); test: small-molecule microarray binders of FAK, primary screen, biochemical, 635/667 nm fluorescence, BSA, DTT (AID 1130); details: PTK2 binding, 635 nm fluorescence, higher = more signal;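 also: composite of spot emission at 667 nm and signal to noise over triplicate slides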
# [4] = system: Fibrinogen (Alexa647-labelled); test: fibrinogen binders on compound microarrays, profiling panel, artefact control for SMM control-protein annotation, biochemical, small-molecule microarray, 635/667 nm fluorescence (AID 1131); details: fibrinogen-A647 binding fluorescence, higher = more signal;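 also: z-score merges 667 nm fluorescence with per-spot signal-to-noise over triplicate slides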
# [5] = target: Follistatin (Homo sapiens) (UniProt P19883); test: follistatin binders on small-molecule microarrays, primary screen, biochemical, small-molecule microarray, 635/667 nm fluorescence (AID 1132); details: FST binding, 635 nm fluorescence, higher = more signal
# [6] = target: Fibroblast growth factor 2 (Homo sapiens) (UniProt P09038); test: FGF2 binders on small-molecule microarrays, primary screen, biochemical, small-molecule microarray, 635/667 nm fluorescence (AID 1133); details: small-molecule microarray binding, FGF2, fluorescence 635/667; higher = more signal
# [7] = mitochondrial membrane potential change in A549 cells, profiling panel, cell-based, JC-1 fluorescence, basal, 24 h, 100 nL (AID 1138); details: higher = more signal;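 also: A549 lung adenocarcinoma cells under basal conditions with no added stimulus; test concentration not given here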
# [8] = system: Lefty1; test: Lefty1 binders on small-molecule microarrays, primary screen, biochemical, small-molecule microarray, 635/667 nm fluorescence (AID 1139); details: small-molecule microarray binding, fluorescence 635/667; higher = more signal
# [9] = system: wheat germ agglutinin (Triticum aestivum), Alexa647-labelled; test: wheat germ agglutinin binders on compound microarrays, profiling panel, artefact control for SMM control-protein annotation, biochemical, small-molecule microarray, 635/667 nm fluorescence (AID 1140); details: WGA-A647 binding, 635 nm fluorescence, higher = more signal;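 also: score merges 667 nm feature emission with signal to noise over triplicate slides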
# [10] = target: Luciferin 4-monooxygenase (Photinus pyralis) (UniProt P08659); test: firefly luciferase enzyme inhibitors, primary screen, biochemical, luminescence, purified enzyme, 2006 set (AID 1141); details: SteadyGlo luminescence, 30 min, higher = more signal, called active from +8 up or from −8 down;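 also: cell-free assay with purified firefly luciferase at 100 ng per well in PBS; test concentration not given here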
# [11] = system: Wnt5a (protein binding on small-molecule microarray); test: Wnt5a binders on small-molecule microarray, primary screen, biophysical, 635/667 nm fluorescence (AID 1142); details: 635 nm fluorescence, higher = more signal;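 also: fluorescence read at 667 nm with signal to noise per printed feature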
# [12] = cell viability in Huh7 cells, primary screen, cytotoxicity control for HCV replication inhibitor project, CellTiter-Glo luminescence, basal, 48 h (AID 1143); details: Huh7 HCV replicon, higher = more signal, called active from +8 up or from −8 down;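 also: Huh7 hepatoma cells carrying a hepatitis C replication reporter with no stimulus; test concentration not given here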
# [13] = P. aeruginosa biofilm formation inhibitors, primary screen, PAO1 strain, BacTiter-Glo luminescence, LB-PBS (AID 1144); details: 12 h, higher = more signal
# [14] = CREB reporter modulators without forskolin, primary screen, cell-based, PC12, CRE-LacZ reporter, unstimulated (AID 1145); details: no forskolin, luminescence, 4.5 h, higher = more signal, called active from +8 up or from −8 down
# [15] = CREB reporter modulators under forskolin, primary screen, cell-based, PC12, CRE-LacZ reporter, forskolin-stimulated (AID 1146); details: luminescence, 4.5 h, higher = more signal, called active from +8 up or from −8 down;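 also: PC12 cells with 6xCRE LacZ reporter stimulated by forskolin 10 µM; beta-galactosidase reporter signal reflecting CREB driven transcription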
# [16] = target: Streptavidin (Streptomyces avidinii) (UniProt P22629); test: streptavidin binders on small-molecule microarray, primary screen, artefact control for SMM compound annotation, biophysical, 635/667 nm fluorescence (AID 1147); details: streptavidin binding, higher = more signal;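 also: signal reflects streptavidin binding to arrayed compounds as a control protein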
# [17] = small-molecule binders of probe aInhba, primary screen, biochemical, small-molecule microarray, 635/667 nm fluorescence (AID 1148); details: higher = more signal;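 also: score merges 667nm spot fluorescence with signal-to-noise for antibody binding to printed compounds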
# [18] = target: Torsin-1A (Homo sapiens) (UniProt O14656); test: torsin A binders from cell lysate, primary screen, small-molecule microarray, wild-type, 635/667 nm (AID 1149); details: COS7 hTOR1A-WT lysate, 635 nm fluorescence, higher = more signal
# [19] = target: Torsin-1A (Homo sapiens) (UniProt O14656); test: small-molecule binders of mutant TOR1A in lysate, primary screen, cell lysate, small-molecule microarray, COS7 lysate, 635/667 nm fluorescence (AID 1150); details: COS7 hTOR1A mutant lysate, 635 nm fluorescence, higher = more signal;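 also: score pools 667 nm emission and signal to noise measuring lysate protein binding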
# [20] = system: Sonic hedgehog protein (Shh); test: small-molecule binders of Shh protein, primary screen, biochemical, small-molecule microarray, 635/667 nm fluorescence (AID 1151); details: small-molecule microarray binding, 635 nm fluorescence; higher = more signal;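 also: Shh protein binding to compounds spotted on small-molecule microarray slides; score combines spot fluorescence intensity with signal-to-noise across triplicate slides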
# Torsin-1A (Homo sapiens), sequence (O14656 whole entry, looked up): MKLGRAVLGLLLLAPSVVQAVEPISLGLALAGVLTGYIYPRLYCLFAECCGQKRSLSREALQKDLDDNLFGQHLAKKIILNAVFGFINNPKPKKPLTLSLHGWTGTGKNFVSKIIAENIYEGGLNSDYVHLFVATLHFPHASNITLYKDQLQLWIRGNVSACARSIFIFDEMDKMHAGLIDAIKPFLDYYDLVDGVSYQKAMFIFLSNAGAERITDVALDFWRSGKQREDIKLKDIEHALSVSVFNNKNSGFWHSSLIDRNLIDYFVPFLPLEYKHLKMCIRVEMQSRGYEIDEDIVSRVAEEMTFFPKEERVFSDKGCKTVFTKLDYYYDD
# Luciferin 4-monooxygenase (Photinus pyralis), sequence (P08659 whole entry, looked up): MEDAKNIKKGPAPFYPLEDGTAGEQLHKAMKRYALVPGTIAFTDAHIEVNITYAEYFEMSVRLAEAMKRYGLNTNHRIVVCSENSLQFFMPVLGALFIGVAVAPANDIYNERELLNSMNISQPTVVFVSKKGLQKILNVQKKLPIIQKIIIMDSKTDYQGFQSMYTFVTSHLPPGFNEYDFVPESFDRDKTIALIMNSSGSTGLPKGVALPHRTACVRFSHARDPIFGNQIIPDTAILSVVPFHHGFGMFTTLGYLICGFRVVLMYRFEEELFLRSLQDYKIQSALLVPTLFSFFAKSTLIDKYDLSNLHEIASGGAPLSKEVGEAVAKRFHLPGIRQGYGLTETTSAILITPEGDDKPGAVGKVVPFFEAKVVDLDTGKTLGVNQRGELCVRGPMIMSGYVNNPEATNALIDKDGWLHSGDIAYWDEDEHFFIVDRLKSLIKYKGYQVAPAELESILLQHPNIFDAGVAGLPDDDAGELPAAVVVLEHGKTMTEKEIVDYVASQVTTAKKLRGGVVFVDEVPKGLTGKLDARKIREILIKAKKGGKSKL
# Focal adhesion kinase 1 (Homo sapiens), sequence (Q05397 whole entry, looked up): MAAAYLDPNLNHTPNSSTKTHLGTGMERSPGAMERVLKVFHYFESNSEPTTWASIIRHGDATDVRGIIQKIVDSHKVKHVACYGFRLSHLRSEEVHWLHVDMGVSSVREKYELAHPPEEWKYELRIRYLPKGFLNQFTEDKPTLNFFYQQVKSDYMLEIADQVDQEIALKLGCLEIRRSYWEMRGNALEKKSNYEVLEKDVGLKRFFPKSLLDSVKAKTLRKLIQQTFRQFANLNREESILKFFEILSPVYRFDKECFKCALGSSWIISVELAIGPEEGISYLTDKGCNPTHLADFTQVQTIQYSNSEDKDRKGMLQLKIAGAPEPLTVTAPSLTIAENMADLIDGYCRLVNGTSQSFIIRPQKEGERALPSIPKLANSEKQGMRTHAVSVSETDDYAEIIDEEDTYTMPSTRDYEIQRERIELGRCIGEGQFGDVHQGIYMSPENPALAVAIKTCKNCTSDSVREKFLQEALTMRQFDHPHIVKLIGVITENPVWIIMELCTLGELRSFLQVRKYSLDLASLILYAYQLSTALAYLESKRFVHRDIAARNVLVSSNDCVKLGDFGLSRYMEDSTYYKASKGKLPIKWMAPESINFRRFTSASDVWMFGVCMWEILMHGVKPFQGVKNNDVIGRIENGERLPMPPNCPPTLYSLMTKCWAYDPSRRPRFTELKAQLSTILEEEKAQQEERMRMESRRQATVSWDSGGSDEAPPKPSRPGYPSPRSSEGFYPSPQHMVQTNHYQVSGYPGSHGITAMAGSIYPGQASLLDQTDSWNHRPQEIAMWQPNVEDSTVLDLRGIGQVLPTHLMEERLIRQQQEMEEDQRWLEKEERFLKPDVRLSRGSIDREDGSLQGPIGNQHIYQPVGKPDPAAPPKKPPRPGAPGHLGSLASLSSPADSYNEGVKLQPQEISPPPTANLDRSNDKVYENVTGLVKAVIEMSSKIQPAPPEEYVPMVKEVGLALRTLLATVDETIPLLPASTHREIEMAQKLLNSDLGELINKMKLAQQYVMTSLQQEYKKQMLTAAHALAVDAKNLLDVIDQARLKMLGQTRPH
# Follistatin (Homo sapiens), sequence (P19883 whole entry, looked up): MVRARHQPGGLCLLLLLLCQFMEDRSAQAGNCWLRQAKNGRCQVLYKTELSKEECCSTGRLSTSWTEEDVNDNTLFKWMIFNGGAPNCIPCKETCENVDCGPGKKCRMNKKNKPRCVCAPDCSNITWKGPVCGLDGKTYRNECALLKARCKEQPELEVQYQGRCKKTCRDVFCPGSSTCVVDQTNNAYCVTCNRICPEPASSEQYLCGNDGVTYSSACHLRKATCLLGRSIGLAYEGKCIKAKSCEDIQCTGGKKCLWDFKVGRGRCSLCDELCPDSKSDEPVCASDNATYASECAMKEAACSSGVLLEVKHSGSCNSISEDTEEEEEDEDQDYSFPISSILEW
# Fibroblast growth factor 2 (Homo sapiens), sequence (P09038 whole entry, looked up): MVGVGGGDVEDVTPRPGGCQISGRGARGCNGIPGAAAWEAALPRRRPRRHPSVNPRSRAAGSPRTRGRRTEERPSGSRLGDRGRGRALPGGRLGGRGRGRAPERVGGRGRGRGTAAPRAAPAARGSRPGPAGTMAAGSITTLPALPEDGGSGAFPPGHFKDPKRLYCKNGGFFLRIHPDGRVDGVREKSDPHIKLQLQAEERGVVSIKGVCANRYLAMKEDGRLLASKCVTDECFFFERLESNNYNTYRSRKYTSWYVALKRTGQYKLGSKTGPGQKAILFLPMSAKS
# Streptavidin (Streptomyces avidinii), sequence (P22629 whole entry, looked up): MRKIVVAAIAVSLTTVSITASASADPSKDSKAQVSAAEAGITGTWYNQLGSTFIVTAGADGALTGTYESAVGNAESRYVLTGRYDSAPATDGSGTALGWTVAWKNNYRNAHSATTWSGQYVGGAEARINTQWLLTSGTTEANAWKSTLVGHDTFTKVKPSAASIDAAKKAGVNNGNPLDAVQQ
Structure (SMILES),composite z-score [1],composite z-score [2],composite z-score [3],composite z-score [4],composite z-score [5],composite z-score [6],z-score [7],composite z-score [8],composite z-score [9],z-score [10],composite z-score [11],z-score [12],z-score [13],z-score [14],z-score [15],composite z-score [16],composite z-score [17],composite z-score [18],composite z-score [19],composite z-score [20]
CC=CC(O)C1C=CC2C(=O)N(c3ccccc3)C(=O)C2N1Nc1ccccc1F (stereo not given),0.817,0.217,0.451,-1.06,0.0954,-0.189,-1.05,-0.844,0.0224,0.597 (inactive),0.713,-0.118 (inactive),0.103 (inactive),0.481 (inactive),1.23 (inactive),-0.0607,0.572,0.804,0.42,-0.371
CN1C(=O)C2C=CC(C(O)c3cccc4ccccc34)N(N3CCCCC3)C2C1=O (stereo not given),2.11,1.15,0.127,0.853,1.23,0.225,-0.0645,0.789,1.3,-0.848 (inactive),0.156,0.64 (inactive),0.32 (inactive),-0.136 (inactive),0.0556 (inactive),1.85,0.0582,0.613,0.781,0.169
O=C1OCC=C[C@H]2OC34C=CCN(Cn5nnc6ccccc65)C(=O)[C@H]3N(CCCO)C(=O)[C@@H]4[C@@H]12 (stereo not given in full),0.21,-0.603,-0.506,-1.3,-0.537,-0.241,-0.842,-0.618,-0.43,0.314 (inactive),-0.439,-2.27 (inactive),-1.17 (inactive),-0.887 (inactive),-0.247 (inactive),-0.266,-0.224,0.183,-1.85,0.182
Cc1ccc(S[C@]2(C(=O)NCC(F)(F)F)CC(=O)N(Cc3ccccc3C(F)(F)F)[C@@H]2c2ccc(CO)cc2I)cc1,-0.227,-0.727,-0.604,-0.992,-0.638,-1.08,1.17,-0.745,-0.154,0.84 (inactive),-0.0722,-1.26 (inactive),-0.235 (inactive),-0.671 (inactive),0.622 (inactive),-0.619,-0.024,-2.42,-1.67,-0.402
COC(=O)[C@@]1(Cc2ccc(F)cc2)[C@H]2c3cc(C(=O)N4CCCC4)n(CCN4CNCC4=O)c3C[C@H]2CN1C(=O)c1ccccc1,2.44,1.24,0.922,1,-0.0189,-0.841,-1.6,-0.0252,1.01,2.51 (inactive),0.289,-1.11 (inactive),-0.917 (inactive),0.39 (inactive),-1.08 (inactive),1.04,0.179,1.51,1.77,-0.164
C[N+](C)(C)CCCCCCNC(=O)[C@H]1C[C@H]2C(=O)N[C@@H](Cc3ccccc3)C(=O)N2[C@H]1c1ccc(O)cc1,1.32,0.0251,-0.208,-0.222,1.34,0.916,0.0402,1.34,0.112,-0.555 (inactive),0.121,-0.56 (inactive),0.271 (inactive),-1.08 (inactive),-0.227 (inactive),-0.215,-0.0695,0.561,0.313,1.94
CO[C@H]1O[C@H](CO)[C@@H](OC(=O)Nc2ccccc2-c2ccccc2)[C@H](OC(=O)Nc2ccc3c(c2)OCO3)[C@H]1OC(=O)Nc1ccc2c(c1)OCO2,1.02,1.24,1.11,0.941,1.23,0.993,-0.499,0.63,1.1,-6.15 (inactive),0.35,-1.48 (inactive),-0.158 (inactive),0.792 (inactive),-0.97 (inactive),0.144,0.271,0.5,0.723,1.42
CCOC(=O)C[C@H]1[C@H](OC(=O)Cc2ccc3c(c2)OCO3)[C@@H](NC(=O)CC(C)C)c2cc(OCCCO)ccc2N1C(=O)Cc1ccc(OC)cc1,-0.114,0.0383,-0.224,0.641,-0.123,0.11,0.903,-0.194,0.62,-1.91 (inactive),-0.199,-1.04 (inactive),0.29 (inactive),0.0918 (inactive),-0.513 (inactive),-0.0258,-0.0471,0.288,-0.115,-0.113
COc1cc(OC)c(C(O)C2C=CC3C(=O)N(c4ccccc4)C(=O)C3N2Nc2ccccc2)cc1Br (stereo not given),1.95,1.18,0.531,0.454,0.461,-0.179,-0.267,0.387,0.126,-0.229 (inactive),-0.0276,-1.12 (inactive),-0.415 (inactive),0.0501 (inactive),-0.434 (inactive),1.24,0.0155,-0.162,0.282,-0.381
